# Test results published in the supplement of paper PMC11417369.
# ± gives the standard deviation of the averaged measurements. The full ranking holds about 25,000 sequences; the median of “ln(normalized median fluorescence intensity)” is about 10, and the highest 2% start at about 12. The full list was thinned out, with the highest values kept by preference.
# System: PfAP2-G AP2 domain (GST-tagged)
# Experiment: gcPBM binding intensity (ln(normalized median fluorescence intensity)); higher = stronger DNA binding
# Outline: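 GST-fused DNA-binding domains of P. falciparum, expressed in E. coli, were applied at about 25 μg on average for 1 h to an Agilent 4 × 180k array of primer-extended double-stranded 36-bp intergenic genomic probes and negative controls. Binding intensity is the highest Masliner-normalised natural-log median intensity across replicate spots of either probe orientation, measured with Alexa488 anti-GST antibody and a 488 nm scan.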
row,Sequence,gcPBM binding intensity (ln)
1,TATTATCTGTAGTGTACACATATTATATAGTACTTT [CACACA_site4582],11.8 ± 1
2,TATATATATATATATAGTACATATTAATTAATTTAT [XGTACX_site8198],10.8 ± 0.63
3,AATACATATGGGTGTACACATTATATATATATATAT [CACACA_site4601],11.6 ± 0.89
4,AGAAATTTACAAATACGTACACACATATATATATAT [XGTACX_site3141],11.9 ± 1.4
5,ATATATATATATAAATGTACATTGTGTGTTGTAAGA [XGTACX_site2434],10.8 ± 0.38
6,AAATAAATAAGAAACGCATGCATATATAATATATAA [TGCATGCA_site326],9.83 ± 0.057
7,ACTTCATTTTATAAGTGTACATAATTTGTTTATATA [XGTACX_site5453],11.5 ± 0.85
8,TACATATTTTTTATGTGTACATATTTTTTATGTGTG [XGTACX_site444],11.5 ± 0.68
9,TAATTTAAAAATATAAATGTTTCACTTATATATTTT [TGCATGCA_negctrl_site399],9.41 ± 0.27
10,TTTATACAAATATGTACACACTAAATATATATTATG [CACACA_site4413],11.5 ± 0.77
11,TAAAATTTGTACATAGTGCAATTTTTTTTTTTTTTT,10.7 ± 0.52
12,ATGTATATATATTTGTGTACATATTTAGGAAATAAA [XGTACX_site2904],11.6 ± 1
13,TTATAATTGTAAGGTAGTACATATAAATCAAATAAT [XGTACX_site7190],11.5 ± 0.94
14,GTCGCCAAAAGGTGTACACATAATGCATTATCATAA [CACACA_site6112],11.7 ± 0.88
15,ATATACTATATTTTAACACACAAAAAAAAAAAATAT [CACACA_site1091],9.985 ± 0.035
16,TTAAAAATGTTGGAAAGTACATATTTTTTAAAAGTA [XGTACX_site802],11.1 ± 0.61
17,GGGGGTAGGGGAAGAAGTACAATGATCACTACAGTA [XGTACX_site1169],11.9 ± 1.3
18,TAAGAAAAAGGCACACGTACATAATTCAAAATAAAT [XGTACX_site982],11.3 ± 0.67
19,TGACTTTGTTGAATTTGTCCTCTTAACTCATAATAT [GTGCAC_negctrl_site217],10.6 ± 0.48
20,AAATTAATAAATATTTTTATAAATTATAATATTAAT [GTGCAC_negctrl_site533],9.37 ± 0.16

row,Sequence,gcPBM binding intensity (ln)
1,GAATTTCGATATATGTGTACGCATTTGTATTATAGG [XGTACX_site6332],11.7 ± 1.1
2,TATCCATTATTTAAAAGTACAAAAAACGATTTACAC [XGTACX_site2979],11.3 ± 0.8
3,TTATCACATTATTGCACACACATAAAGAAAAAAATA [CACACA_site2841],10.4 ± 0.5
4,GAAATGTGTAGACACGCACACACAAAAAAATATATA [CACACA_site2912],10.2 ± 0.34
5,ACATCATATTAAGAAAGTACAAAAAGAGAACATATA [XGTACX_site1268],11 ± 0.4
6,ATTTATATATATTTATGTACGTATTAATTTTTTTTT [XGTACX_site3877],11.5 ± 0.88
7,AAAATTCATCCAACAAGTACATAAATATAATATTAT [XGTACX_site4596],11.3 ± 0.79
8,ATATTAAATATAATTTGTACGCATTTTTTTTTTTTT [XGTACX_site1910],11.5 ± 0.82
9,ATATATTATTTCTAGTGTACATACCCATATATAATA [XGTACX_site8902],11.2 ± 0.69
10,ATAACAAAATAAAACACACACACAAATGTACAGATA [CACACA_site5358],11.1 ± 0.72
11,TTATTATAAATGTTTTGTACGTACATCCGAAAATAA [XGTACX_site2175],11.7 ± 1.2
12,TTTTTTAAAAATAACTGTACAGAGGCTGTTAGGATA [XGTACX_site2521],11 ± 0.4
13,GATTATTATTATAAGGGTACAAATATTTAATAAAAA [XGTACX_site7144],11 ± 0.57
14,TATATATATCTGTACACACACACATATAAATAAATA [CACACA_site4405],11.4 ± 1
15,ACATATAATATAAAGTGTACAAGAAAATAAAAATAA [XGTACX_site1273],11.3 ± 0.77
16,TTAAAAAAAAAAAAAAGTACATAAGTATATATAATA [XGTACX_site4295],11.7 ± 1
17,TTCTTTTTTATTTATACATGCAATAAAAAATTGATT [TGCATGCA_site730],9.925 ± 0.064
18,CGATACTTTAGGTGTACACAAATATACATGAATGAG [CACACA_site5189],11.6 ± 0.84
19,GTGTGTGTATATATTTGTACATATATTTAAACATAT [XGTACX_site1074],11.4 ± 0.71
20,CACACCACCAACAAAAGTACATACATATATATATAT [XGTACX_site5781],11.3 ± 0.82

row,Sequence,gcPBM binding intensity (ln)
1,AAATTTTAATTAGACTGTACACATTTTAGAATAATT [XGTACX_site4819],11.6 ± 0.92
2,TATTAAGTATTTTACGTACACACTTATAAATGTACA [CACACA_site3885],11.7 ± 0.82
3,AGTTTAAATTAAATTACACACTACGAATAATATATT [CACACA_site7811],9.895 ± 0.007
4,AGCTCATGCAGGTGTACACAAAAAGAAAAAAAATAA [CACACA_site4828],11.7 ± 0.86
5,TATATATATATTATATGTACGTATGTATGTATATAT [XGTACX_site6451],11.3 ± 0.8
6,ATCAAATAATAGCAAACACACAAAAAATAAAAAAAA [CACACA_site4146],9.96 ± 0.15
7,AATATAAAAAAAAAATGTACATATTATATATATATA [XGTACX_site5113],11.1 ± 0.72
8,TAAAGTAAAGACATACTTATTTTCCATCCACTTCTT [CACACA_negctrl_site1288],10 ± 0.18
9,ATGCGTTTAGCAAAAAGTACATATATATATAATATT [XGTACX_site1928],11.2 ± 0.73
10,GCTTATTTTAATTCTTGTACTTATTTATATACAAAT [XGTACX_site2099],11.2 ± 0.83
11,TTTTATAAATATTTTTGTACACATTTAAATATTATT [XGTACX_site4973],11.3 ± 0.59
12,TAATTTATAAATATAATATTTATGTATATGATGTTT [CACACA_negctrl_site464],9.795 ± 0.078
13,ATATAAATAAATATATGTACACACACAAATATATAC [XGTACX_site3950],11.4 ± 0.73
14,TGAAATAAAATTTGTACACACATATTTATTTATATA [CACACA_site6421],11.2 ± 0.97
15,TATATCATCATGTATGTACACACATACATATATTAT [CACACA_site8387],11.2 ± 0.72
16,GCTAGTTTTTTTTGGCGTACAGTACCGGTTTACTTT [XGTACX_site2606],11.6 ± 1
17,AACAAATACGGACACACACACACACTAGAAAAAAAA [CACACA_site4442],11.4 ± 0.86
18,AATGTACAAATACGTACACACATATTTATATTTATA [CACACA_site6833],11.6 ± 0.99
19,TATTTATTTATGTACGCACACAGTTGATATTAATTC [CACACA_site2754],11.6 ± 0.96
20,ATTATATTATATATATGTACATATATATATCATAAT [XGTACX_site1],11.1 ± 0.66
